{"source": "PubChem BioAssay AID1259422", "about": "(The Scripps Research Institute Molecular Screening Center, 2018)", "note": "Several values for one entry are separate records, joined by “and”; a condition that tells them apart may be missing. Identical values can stand only once. Out of some 640,000 compounds screened, about 9,300 (1.5%) were called active. The sample as a whole holds a higher share of actives than the screen did. Unmarked numbers belong to inactive results. Rule as the data show it: active = inhibition above about 32%; inactive = the rest.", "data": [{"assay": "TEAD-YAP interaction inhibition, primary screen, TEAD-YAP interaction inhibitor project, luminescence, HEK-TIYL cells (AID 1259422);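 also: 0% = median of test compound wells and 100% = reference inhibitor wells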", "details": "TEAD-Gal4/YAP UAS-luciferase luminescence, at 9.12 µM, stronger effect = higher value", "values": [{"smiles": "COc1ccc(NC(=O)CS(=O)CC(=O)Nc2ccccc2-c2ccccc2)cc1", "note": "(configuration not stated)", "inhibition": "-6.02%"}, {"smiles": "CC(=O)Oc1cccc(N2C(=O)c3ccc(-c4nc5ccccc5o4)cc3C2=O)c1", "inhibition": "-6.42%"}, {"smiles": "COc1ccccc1/C=N/NC(=O)c1cc(-c2ccc(C)o2)[nH]n1", "inhibition": "4.17%"}, {"smiles": "Cc1cc(=O)oc2c(/C=N\\NC(=O)c3ccc(Br)cc3)c(O)ccc12", "inhibition": "5.44%"}, {"smiles": "CCOC(=O)c1sc2nc(C)nc(OCc3ccccc3C)c2c1C", "inhibition": "-7.17%"}, {"smiles": "CC(C)(C)c1ccc(C(=O)Nc2ccc(N3CCOCC3)c(Cl)c2)cc1", "inhibition": "0.56%"}, {"smiles": "O=C(Nc1ccc(S(=O)(=O)Nc2nccs2)cc1)c1cc(Cl)cc(Cl)c1", "inhibition": "1.26%"}, {"smiles": "Cn1c(SCC(=O)N2CCCCCC2)nnc1-c1ccncc1", "inhibition": "5.85%"}, {"smiles": "O=C(CC1(O)C(=O)Nc2c(C(F)(F)F)cccc21)c1ccc(Cl)s1", "note": "(configuration not stated)", "inhibition": "-1.56%"}, {"smiles": "CC(NC(=O)COC(=O)c1cccc(NS(C)(=O)=O)c1)C12CC3CC(CC(C3)C1)C2", "note": "(configuration not stated)", "inhibition": "-4.62%"}, {"smiles": "CCOc1ccc(/C=C(\\C#N)c2nc3ccccc3c(=O)[nH]2)cc1OC", "inhibition": "-0.7%"}, {"smiles": "COc1cc(C(=O)NC(=S)Nc2ccccc2O)cc(OC)c1OC", "inhibition": "12%"}, {"smiles": "COc1cccc(/C=C2\\SC(=S)N(c3ccc(C(=O)O)c(O)c3)C2=O)c1OC", "inhibition": "47.1% (active)"}, {"smiles": "COc1ccc(CC(=O)N/N=C(\\C)c2ccccn2)cc1OC", "inhibition": "2.58%"}, {"smiles": "CCOc1ccccc1C1C(C#N)=C(N)Oc2ccc3ccccc3c21", "note": "(configuration not stated)", "inhibition": "-6.22%"}, {"smiles": "Fc1ccc(-c2cnc3ccc(NC4CCOCC4)nn23)cc1Cl", "inhibition": "43.8% (active)"}, {"smiles": "O=C(NC(Cc1c[nH]c2ccccc12)c1nnc2n1CCC2)c1ccccc1Cl", "note": "(configuration not stated)", "inhibition": "4.18%"}, {"smiles": "CC(C)=NOC(=O)CCS(=O)(=O)c1nc(-c2cccs2)cc(C(F)(F)F)n1", "inhibition": "-33.7%"}, {"smiles": "COc1cc(OC)cc(-n2nc(C(=O)N3CCN(c4cccc(Cl)c4)CC3)c3ccccc3c2=O)c1", "inhibition": "9.86%"}, {"smiles": "COc1cc(NC(=O)c2sc3nc(C)nc(N4CCN(C)CC4)c3c2C)cc(OC)c1", "inhibition": "4.26%"}, {"smiles": "CC[C@H]1CN2CCc3cc(OC)c(OC)cc3[C@@H]2C[C@@H]1C[C@H]1NCCc2cc(OC)c(OC)cc21", "inhibition": "99.4% (active) and 101% (active)"}, {"smiles": "CC1=C(C(=O)Nc2nc3ccccc3s2)C(c2ccsc2)C2=C(CCCC2=O)N1", "note": "(configuration not stated)", "inhibition": "12.1%"}, {"smiles": "O=C(c1cc(-c2ccc(Cl)cc2)nc2ccccc12)N1CCN(c2ccc([N+](=O)[O-])cc2)CC1", "inhibition": "3.06%"}, {"smiles": "N#Cc1ccc(C(=O)OCC(=O)Nc2ccc3c(c2)C(=O)c2ccccc2C3=O)cc1", "inhibition": "-21.3%"}, {"smiles": "CC(=O)Nc1ccc(Nc2nc(Nc3cnccn3)nc3c2ncn3-c2ccccc2)cc1", "inhibition": "49.2% (active)"}, {"smiles": "COc1ccc(/C(C)=N/Nc2nc3ccccc3[nH]2)cc1", "inhibition": "-5.09%"}, {"smiles": "COc1ccccc1CN1CCC2(CCC(CNC(=O)C(C)C)O2)CC1", "note": "(configuration not stated)", "inhibition": "-13.5%"}, {"smiles": "COC(CNc1cc(-c2ccc(F)cc2)nc(-c2ccccn2)n1)OC", "inhibition": "42.7% (active)"}, {"smiles": "COc1ccc(OC)c(C(=O)c2ccc(C(=O)NC3CC(C)(C)NC(C)(C)C3)cc2)c1", "inhibition": "17.9%"}, {"smiles": "COC(=O)c1c(C)[nH]c(C(=O)/C(C#N)=C/c2cccnc2)c1C", "inhibition": "-3.19%"}, {"smiles": "CCOC(=O)C1=C(C)NC2=C(C(=O)CC(C)(C)C2)C1c1cccs1", "note": "(configuration not stated)", "inhibition": "7.66%"}, {"smiles": "Cc1nc2ccccc2n1CC(O)COc1ccc(N)cc1", "note": "(configuration not stated)", "inhibition": "10.8%"}, {"smiles": "N#CCCNc1ncc(-c2ccc(Cl)cc2)cn1", "inhibition": "-8.87%"}, {"smiles": "CCCC(=O)Nc1ccccc1NC(=O)Cc1ccccc1", "inhibition": "-1.49%"}, {"smiles": "CC(=O)Nc1ccc2nc(NC(=O)c3ccc(S(=O)(=O)N4CCCCC4)cc3)sc2c1", "inhibition": "1.92%"}, {"smiles": "N=C1S/C(=C/c2ccc(-c3cc(Cl)ccc3[N+](=O)[O-])o2)C(=O)N1c1nonc1N", "inhibition": "5.95%"}, {"smiles": "Cc1nc(NC(=O)c2cc(Br)ccc2Cl)sc1C", "inhibition": "-57.6%"}, {"smiles": "CN(c1nc(N)ncc1[N+](=O)[O-])C1CCCCC1", "inhibition": "33.8% (active)"}, {"smiles": "CCC(=O)C1=C(c2ccc(Cl)cc2)N(C(=O)CC)n2cnnc2S1", "inhibition": "15.1%"}, {"smiles": "COc1cc(NS(=O)(=O)c2ccc(N/C=C\\C(=O)c3cccs3)cc2)nc(OC)n1", "inhibition": "-5.11%"}, {"smiles": "CCOC(=O)c1[nH]ncc1CN1CCCC(N(C)CCc2ccccc2)C1", "note": "(configuration not stated)", "inhibition": "-7.42%"}, {"smiles": "O=C(N/N=C/c1ccc(O)cc1)c1ccc(N2Cc3ccccc3C2)cc1", "inhibition": "-17%"}, {"smiles": "COc1cccc(/C=N/NC(=O)C(=O)Nc2cccc3ccccc23)c1O", "inhibition": "65.7% (active)"}, {"smiles": "CCOc1ccc(/C=N/Nc2ncnc3nc[nH]c23)cc1", "inhibition": "81.1% (active)"}, {"smiles": "COc1ccccc1N1CCN(C(=O)c2ccc(Cl)c([N+](=O)[O-])c2)CC1", "inhibition": "49% (active)"}, {"smiles": "CCOc1ccc(C2C(C#N)=C(N)N(c3ccc(F)cc3)C3=C2C(=O)CCC3)cc1", "note": "(configuration not stated)", "inhibition": "-0.96%"}, {"smiles": "CCOc1ccc(C2C(C(=O)NC)=C(C)Nc3nc4ccccc4n32)cc1OC", "note": "(configuration not stated)", "inhibition": "-6.37%"}, {"smiles": "CCOc1ccc(NC(=O)C2=C(C)NC(=O)NC2c2ccc(Cl)cc2)cc1", "note": "(configuration not stated)", "inhibition": "11%"}, {"smiles": "COc1ccc(-n2cnc3cc(C(=O)NCc4ccccc4OC)ccc32)cc1", "inhibition": "4%"}, {"smiles": "CC(C)(C)NC(=O)c1cccc(S(=O)(=O)N2CCN(c3ccc(F)cc3)CC2)c1", "inhibition": "3.68%"}, {"smiles": "CC(=O)/C(C(=N)N1CCN(c2cccc(Cl)c2)CC1)=C(/C)O", "inhibition": "-6.64%"}, {"smiles": "COc1ccc2cc(Br)ccc2c1CC(=O)N(C)C1CCN(C)CC1", "inhibition": "-3.7%"}, {"smiles": "CCn1c(COc2ccccc2)nnc1Sc1ccc([N+](=O)[O-])cc1C=O", "inhibition": "59.5% (active)"}, {"smiles": "CC(=O)O[C@@H]1C[C@H](c2ccc(F)cc2)N(C)C1=O", "inhibition": "3.54%"}, {"smiles": "CCc1ccccc1NC(=O)Cc1ccc([N+](=O)[O-])cc1", "inhibition": "2.99%"}, {"smiles": "O=C(COC(=O)CCN1C(=O)C2CC=CCC2C1=O)Nc1ncc(Cl)cc1Cl", "note": "(configuration not stated)", "inhibition": "5.49%"}, {"smiles": "CCc1ccccc1-n1c(SCC(=O)Nc2nc(C)cs2)nnc1-c1cccnc1", "inhibition": "56.8% (active)"}, {"smiles": "OCCNc1ncnc2c1cnn2-c1ccccc1", "inhibition": "-28.4%"}, {"smiles": "CC(=O)Nc1ccc(C(=O)N2CCN(c3cccc(Cl)c3)CC2)cc1", "inhibition": "-15.7%"}, {"smiles": "COc1ccc(NC(=O)/C(=C\\c2ccc3c(c2)OCO3)NC(=O)c2ccccc2Cl)c(OC)c1", "inhibition": "21.2%"}, {"smiles": "c1ccc(Oc2ccc(-c3cnn4c(NCCCN5CCOCC5)ccnc34)cc2)cc1", "inhibition": "42% (active)"}, {"smiles": "OCCNc1nc(N2CCCC2CO)nc2c1ncn2-c1ccsc1", "note": "(configuration not stated)", "inhibition": "14.6%"}, {"smiles": "CC(C)C(O)c1ccc2c(c1)CN(Cc1cccc(OCCO)c1)CCO2", "note": "(configuration not stated)", "inhibition": "1.92%"}, {"smiles": "CC(C)C[C@@H]1NC(=O)[C@@H]2C[C@H](NC(=O)Nc3ccccc3)CN2C1=O", "inhibition": "3.71%"}, {"smiles": "O=C(Nc1cccc(Cl)c1)Nc1noc2c1COc1ccccc1-2", "inhibition": "-1.02%"}, {"smiles": "Cc1cccc(N2C(=O)NC(=O)/C(=C\\c3ccc(I)o3)C2=O)c1C", "inhibition": "-0.13%"}, {"smiles": "c1ccc(-c2noc(-c3cccs3)n2)nc1", "inhibition": "33.7% (active)"}, {"smiles": "CCCCOc1ccc(NC(=O)C(C)Oc2ccc(OC)cc2)cc1", "note": "(configuration not stated)", "inhibition": "7.98%"}, {"smiles": "CCCC(=O)Nc1nc2ccc(S(=O)(=O)N(C)C)cc2s1", "inhibition": "-15.2%"}, {"smiles": "Cc1c(C(=O)Nc2ccc(F)cc2F)sc2ncnc(N3CCc4ccccc4C3)c12", "inhibition": "12.9%"}, {"smiles": "Cc1cc2nc(-c3ccc(NC(=O)c4cc5ccccc5o4)cc3)oc2cc1C", "inhibition": "-23.6%"}, {"smiles": "CC(=O)Nc1ccc2nc(SCC(=O)Nc3ccccc3F)sc2c1", "inhibition": "-58.7%"}, {"smiles": "COc1ccccc1NC(=O)NC(CC(=O)O)c1ccc(C)cc1", "note": "(configuration not stated)", "inhibition": "3.42%"}, {"smiles": "COc1ccc(-n2nc3c(c2NC(=O)c2cc([N+](=O)[O-])ccc2Cl)CS(=O)C3)cc1", "note": "(configuration not stated)", "inhibition": "41.9% (active)"}, {"smiles": "Cc1ccc(NC(=O)c2cc(S(=O)(=O)N3CCC(C)CC3)ccc2F)cc1F", "inhibition": "-4.47%"}, {"smiles": "Cc1ccc(Cc2cnc(NC(=O)CCl)s2)cc1", "inhibition": "24.8%"}, {"smiles": "O=C(NCCc1ccccc1)c1ccc(OC2CCN(C(=O)C3CCCO3)CC2)cc1", "note": "(configuration not stated)", "inhibition": "40.4% (active)"}, {"smiles": "O=C(NCCO)c1cccc(-c2cnn3c(N4CCCCC4CCO)ccnc23)c1", "note": "(configuration not stated)", "inhibition": "-6.65%"}, {"smiles": "CCOc1ccc(Nc2nc(Nc3ccc(C(C)=O)cc3)nc(C)c2[N+](=O)[O-])cc1", "inhibition": "6.26%"}, {"smiles": "COc1cc2nc(NCc3ccc4c(c3)OCO4)nc(N)c2cc1OC", "inhibition": "8.22%"}, {"smiles": "NC(=O)c1ccc(-c2nccc(NC3CCN(Cc4ccccc4)CC3)n2)cc1", "inhibition": "-1.25%"}, {"smiles": "O=C1/C(=C/c2cccnc2)Oc2cc(OC(=O)C3CC3)ccc21", "inhibition": "33.5% (active)"}, {"smiles": "COc1cc2nc(CN3CCN(c4ccccc4OC)CC3)[nH]c(=O)c2cc1OC", "inhibition": "63.6% (active)"}, {"smiles": "COC(=O)c1ccc(NC(=O)c2ccc(C)o2)cc1", "inhibition": "-47%"}, {"smiles": "CCOc1cc2c(cc1OCC)N(CC)/C(=C\\C=O)S2", "inhibition": "-11.6%"}, {"smiles": "COC(=O)COc1ccc(NC(=O)COc2ccccc2)cc1", "inhibition": "0.58%"}, {"smiles": "CCn1cc(CN[C@H]2C[C@H]3C(=O)N[C@@H](Cc4ccc(O)cc4)C(=O)N3C2)c(C)n1", "inhibition": "9.24%"}, {"smiles": "CCOc1ccc(-c2cc(C(=O)N/N=C\\c3ccccc3O)[nH]n2)cc1OC", "inhibition": "1.39%"}, {"smiles": "Cc1ccc[n+](CC(=O)c2ccc(Cl)cc2)c1C", "inhibition": "1.36%"}, {"smiles": "COc1ccccc1Nc1cc(C)nc2ccc(Cl)cc12", "inhibition": "4.34%"}, {"smiles": "COc1cc(C(=O)Nc2cccc(-c3cn4ccc(C)cc4n3)c2)cc(OC)c1OC", "inhibition": "-17.7%"}, {"smiles": "O=C(OCCN1C(=O)c2cccc3c(N4CCCCC4)ccc(c23)C1=O)c1cc(Cl)cc(Cl)c1", "inhibition": "-2.51%"}]}]}
